This is one part of a sample in which hits are shown more often than they occur.
GluA2 TARP mod: modulators of AMPA receptor GluA2-stargazin complexes. HEK293 GluA2+stargazin, membrane potential dye (FDSS), glutamate EC50; hits were called plate by plate, in both directions. hit rate 3.5% among 40,000. O88602+P19491. calls only at 30 µM. AID 1259245;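 active means any of four per-well response measures lying three or more SD from its plate-wide compound average, in either direction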
Target sequence (O88602 whole entry, looked up): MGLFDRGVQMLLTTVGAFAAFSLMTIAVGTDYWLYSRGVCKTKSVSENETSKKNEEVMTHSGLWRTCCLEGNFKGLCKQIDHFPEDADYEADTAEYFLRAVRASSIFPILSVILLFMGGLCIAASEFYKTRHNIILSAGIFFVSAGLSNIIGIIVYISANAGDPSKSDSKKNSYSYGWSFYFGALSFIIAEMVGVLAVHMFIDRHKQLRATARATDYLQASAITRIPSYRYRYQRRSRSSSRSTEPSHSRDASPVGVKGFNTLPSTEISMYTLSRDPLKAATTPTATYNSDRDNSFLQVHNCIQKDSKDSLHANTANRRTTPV
Target sequence (P19491 whole entry, looked up): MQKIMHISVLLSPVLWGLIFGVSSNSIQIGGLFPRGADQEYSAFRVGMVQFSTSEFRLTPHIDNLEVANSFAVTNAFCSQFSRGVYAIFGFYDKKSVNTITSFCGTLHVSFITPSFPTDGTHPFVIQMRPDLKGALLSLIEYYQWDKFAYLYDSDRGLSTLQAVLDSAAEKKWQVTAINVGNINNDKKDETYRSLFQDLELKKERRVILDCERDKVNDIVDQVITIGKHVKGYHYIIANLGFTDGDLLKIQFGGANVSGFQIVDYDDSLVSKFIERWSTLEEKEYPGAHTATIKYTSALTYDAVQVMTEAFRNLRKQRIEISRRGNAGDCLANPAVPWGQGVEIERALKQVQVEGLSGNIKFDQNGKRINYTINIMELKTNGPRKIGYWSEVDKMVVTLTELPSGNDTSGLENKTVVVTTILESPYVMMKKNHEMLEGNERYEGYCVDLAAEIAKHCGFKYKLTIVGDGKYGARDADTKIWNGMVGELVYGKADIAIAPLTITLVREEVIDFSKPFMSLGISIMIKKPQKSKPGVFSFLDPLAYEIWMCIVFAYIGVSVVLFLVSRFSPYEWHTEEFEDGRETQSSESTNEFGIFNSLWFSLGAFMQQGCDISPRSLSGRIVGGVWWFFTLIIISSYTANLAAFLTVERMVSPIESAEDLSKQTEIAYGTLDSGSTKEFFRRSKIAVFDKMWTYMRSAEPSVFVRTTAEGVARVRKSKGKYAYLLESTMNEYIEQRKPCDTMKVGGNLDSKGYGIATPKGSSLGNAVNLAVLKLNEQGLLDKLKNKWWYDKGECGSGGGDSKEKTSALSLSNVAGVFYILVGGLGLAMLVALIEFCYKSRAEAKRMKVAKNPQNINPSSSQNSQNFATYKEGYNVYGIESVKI
GIRK2 activator: Activates human GIRK2-containing potassium channels; P48051; HEK293 GIRK2/NPY4 cells, thallium flux fluorescence; activation (% efficacy), % for hits at 37.5 µM; 34,000 tested, under 10 active; AID 1259324;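 active means primary screen hit, no activity in plain HEK293 cells, and in GIRK2-only cells above 5% efficacy rising with concentration; inactive means the rest, including fluorescent compounds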;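 further: efficacy is normalized control-subtracted fluorescence 15 s after thallium addition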
* = called active by the depositor; i = inactive; · = no result shown; + = active, no number.

SMILES | GluA2 TARP mod | GIRK2 activator
COc1ccccc1NC(=O)CSc1ccc(-c2cc(OC)c(OC)c(OC)c2)nn1 | i | i
Cc1cccc(CC(=O)Nc2ccc3c(c2)CC(=O)N3C)c1 | i | ·
O=S(=O)(c1ccc(Oc2ccccc2Cl)cc1)N1CCCC1 | + | ·
O=C1Nc2ccccc2Oc2ccc(NS(=O)(=O)C3CCCCC3)cc21 | + | ·
O=C(NCc1n[nH]c(=O)c2ccccc12)c1ccc(Br)o1 | i | i
COc1cccc(C(CNC(=O)C(=O)NCc2cccs2)N2CCOCC2)c1 (centres undefined) | i | i
COc1ccc(S(=O)(=O)CC(=O)N2CCNC(=O)C2(C)C)cc1 | i | i
O=S(=O)(c1ccc(Cl)c2ccccc12)N1CCCCCC1 | i | ·
CCOc1ccccc1NC(=O)Cn1c(C)cc(C)c(-c2nc(-c3ccc(Cl)cc3)no2)c1=O | + | ·
O=C(c1ccno1)N1CCC2(CC1)OCCN2S(=O)(=O)c1cccs1 | i | i
Cc1ccc(S(=O)(=O)CCCC(=O)N(CCN(C)C)c2nc3c(C)cccc3s2)cc1 | i | i
NS(=O)(=O)c1ccc(CCNC(=O)Cc2cc(-c3ccc(Cl)cc3)on2)cc1 | i | i
C=CCN1CC(c2nc3ccccc3n2Cc2c(C)c(C)cc(C)c2C)CC1=O (centres undefined) | + | ·
O=C(Cc1cccc2ccccc12)NCC1CCN(Cc2ccco2)CC1 | · | i
O=C(c1cc(-c2ccco2)on1)N1CCC(Cn2cccn2)CC1 | i | i
COc1cc(C(=O)Nc2cccc(N3CCCCC3=O)c2)c([N+](=O)[O-])cc1OC | i | i
CCCCn1c(-c2ccc([N+](=O)[O-])cc2)nc2c(c(=O)c3ccccc3n2C)c1=O | + | ·
COc1ccc(-c2ccc(=O)n(CCNC(=O)COc3cc(C)c(Cl)c(C)c3)n2)cc1 | i | i
COc1ccc(-c2c(C)nn3c(-n4cnc5ccccc54)cc(C)nc23)cc1OC | i | i
Cc1ccc(CNC(=O)c2cnc3c(c(C)nn3-c3ccc(F)cc3)c2Cl)cc1 | i | i
Cc1ccc(NC(=O)C(=O)NCCC(O)c2ccco2)cc1Cl (centres undefined) | i | i
COc1ccc(CNC(=O)NCC(O)c2cccn2C)cc1OC (centres undefined) | i | i
COc1ccccc1CCNC(=O)C(=O)Nc1ccc([N+](=O)[O-])cc1C | i | ·
CCOCCn1c(C2CC(=O)N(Cc3ccccc3)C2)nc2ccccc21 (centres undefined) | i | ·
O=C(CCCS(=O)(=O)c1ccccc1)Nc1nc(-c2cc([N+](=O)[O-])cs2)cs1 | + | i
SMILES | GluA2 TARP mod | GIRK2 activator
Cn1nnc2c(SCC(=O)Nc3ccc(Cl)c(Cl)c3)ncnc21 | i | i
Cc1cc(N2CCCC2)nc(N2CCN(C(=O)c3ccccc3)CC2)n1 | + | ·
CSCCC(C)(O)CNS(=O)(=O)/C=C/c1ccccc1 (centres undefined) | i | i
COc1ccc(-n2nnnc2SC(C)C(=O)Nc2ccc(C(=O)O)cc2)cc1 (centres undefined) | + | ·
COc1cccc2cc(C(=O)NCC3CCN(c4ncccn4)CC3)c(=O)oc12 | + | i
Cc1onc(-c2ccccc2Cl)c1C(=O)N1CCC(c2ccsc2)CC1 | + | i
COc1cccc(-c2cc(CC(=O)NCCCn3ccnc3)no2)c1 | i | i
CCOCCn1c(N2CCN(CC)CC2)nc2c1c(=O)[nH]c(=O)n2C | i | ·
Cn1c(=O)[nH]c(=O)c2c1nc(N1CCC(C(N)=O)CC1)n2CCCc1ccccc1 | i | ·
COc1ccc2nc(N(CCN3CCOCC3)C(=O)c3ccc(Br)s3)sc2c1 | + | ·
O=C(c1cccc(F)c1)N(CCCn1ccnc1)c1nc2c(F)cccc2s1 | + | i
O=C(C1=COCCO1)N(CCN1CCOCC1)c1nc2c(F)cccc2s1 | + | i
Cn1nc(-c2cccc(NC(=O)COc3ccc4ccccc4c3)c2)ccc1=O | i | i
CC(C)(C)n1nc2c(c1-n1cccc1)CN(C(=O)c1cccs1)C2 | i | i
CCOC(=O)c1c(NC(=O)c2ccn(C)n2)sc2c1CCN(C(C)=O)C2 | + | i
O=C(CC1CCCC1)Nc1cc(-c2ccco2)nn1-c1nc2c(c(=O)[nH]1)CCC2 | i | i
N#Cc1ccc(NC(=O)CSc2ncc(S(=O)(=O)c3cccs3)c(N)n2)cc1 | + | i
O=C(Cc1csc(NC(=O)c2ccc[nH]c2=O)n1)NCc1ccc(F)cc1 | i | i
Cc1nn(C2CCS(=O)(=O)C2)c2nc(-c3ccc(F)cc3)cc(C(=O)NCc3ccc(F)cc3)c12 (centres undefined) | i | i
O=C(Cc1c[nH]c2ccccc12)N1CCN(c2cc(-c3cccnc3)[nH]n2)CC1 | · | i
CC(=O)c1ccc(C(=O)Nc2nnc(-c3cc(C)n(C)n3)o2)cc1 | + | i
COc1ccc(CNC(=O)CSc2nc(-c3ccccc3)[nH]c2S(=O)(=O)c2ccccc2)cc1 | i | i
CCOc1cc(S(=O)(=O)N(C)C2CCCCC2)c(OCC)cc1C | i | ·
COc1ccc(-n2nnc(C(=O)OCc3cccc(OC)c3)c2C)cc1 | i | ·
CC(C)C(=O)NCCCn1nc(-c2ccco2)ccc1=O | i | i
SMILES | GluA2 TARP mod | GIRK2 activator
COc1nn(C)cc1C(=O)NCC(=O)Nc1ccc(C#N)cc1 | i | i
COCCN(CCOC)S(=O)(=O)CCNC(=O)c1ccccc1 | i | ·
O=C(/C=C/c1ccc2c(c1)OCO2)Nc1ccc2c(c1)N(C(=O)C1CC1)CC2 | + | i
CCOc1ccc(-n2nnnc2CN2CCN(C(=O)c3c(C)noc3C)CC2)cc1 | i | i
O=S(=O)(NCC1COC2(CCCCC2)O1)c1cccc2ccccc12 (centres undefined) | + | ·
CC(=O)Nc1ccc(S(=O)(=O)NCC2CCN(c3ccccn3)CC2)cc1 | i | i
Cc1cccc(-n2nc3c(c2-n2cccc2)CN(C(=O)c2cc(C)oc2C)C3)c1 | + | i
COC(=O)CC1C(=O)NCCN1C(=S)NC(=O)c1cccc(Cl)c1 (centres undefined) | i | ·
CSc1ccccc1CN1CCC(CNC(=O)C(=O)Nc2ccccc2Cl)CC1 | + | i
CCOc1ccc2ccccc2c1C(=O)NCC1COC2(CCCCC2)O1 (centres undefined) | + | i
COc1ccc(CCS(=O)(=O)NCC2CCN(Cc3ccccc3)CC2)cc1 | + | i
CCn1nc(C(=O)N(Cc2ccccn2)c2nc3c(F)cccc3s2)cc1C | · | i
COc1ccc(S(=O)(=O)N2CCC3(CC2)C(=O)N(C)C(=O)N3C)c(C)c1C | i | i
CC(C)S(=O)(=O)c1cccc(C(=O)Nc2sccc2C#N)c1 | i | i
O=[N+]([O-])c1ccc(C2=NCCN2)cc1 | + | ·
CCSc1cccc(C(=O)Nc2nnc(-c3cccnc3)o2)c1 | i | i
O=C(Nc1cc(-c2ccco2)nn1-c1nc(-c2ccccc2)cc(=O)[nH]1)c1cc(C2CC2)on1 | i | i
CCOc1ccc(S(=O)(=O)NCCOc2ccc(-c3ccccc3)nn2)cc1 | + | i
O=C(Nc1ccc2c(c1)N(C(=O)c1ccco1)CC2)c1ccc(C(F)(F)F)cc1 | i | i
C=CCN1C(=O)SC(CC(=O)Nc2ccc(NC(C)=O)cc2)C1=O (centres undefined) | i | i

Screening results as filed in PubChem.
